According to PubChem BioAssay AID1626 (SRMLSC, 2009):
Among all 220,000 compounds or so, about 2,000 (0.91%) were called active. Inconclusive results (about 2%) are left out. The list is a sample of the results. Entries with a potency or affinity are not part of this list. A number with no mark means an inactive call. No stated cut-off is given here; in the data, inconclusive means inhibition above about 80% without an active follow-up result; inactive means below that; test concentration not stated here.

assay: M. tuberculosis H37Rv growth inhibitors, H37Rv strain (AID 1626); details: active compounds read high, concentration not given here;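 further: bacteria incubated seven days before Alamar blue readout; 0% = bacteria only wells and 100% = bacteria with antibiotic wells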

Row | Compound | inhibition [%]
1 | Nc1nnc(SCC(=O)Nc2ccccc2)s1 | -3.63
2 | C=C1C(=O)[C@@]23[C@H](O)C[C@@H]4C(C)(C)CC[C@H](O)[C@]4(C)[C@@H]2C[C@H](O)[C@@H]1[C@H]3O | -0.64
3 | C#CCONC(=O)c1cc(OCC(F)(F)F)ccc1OCC(F)(F)F | -4.59
4 | c1ccc(C(c2ccccc2)c2noc(CN3CCN(CC4CC4)CC3)n2)cc1 | 0.03
5 | O=C(N/N=C/C=C/c1ccccc1)c1cccnc1 | -6.98
6 | Cc1[nH]c(=O)[nH]c(=O)c1S(=O)(=O)N(C)Cc1ccccc1 | -4.39
7 | CSCCC(NC(=O)c1cccc([N+](=O)[O-])c1)c1nc2ccccc2[nH]1 (stereo unspecified) | 24.1
8 | CSCC[C@H](NC(=O)c1cc([N+](=O)[O-])ccc1Cl)c1nc2ccccc2[nH]1 | 3.89
9 | CCN(CCCNC(=O)C1CCC(=O)N1Cc1ccccc1Cl)c1cccc(C)c1 (stereo unspecified) | 4.14
10 | CCOC(=O)C1=C(C)NC(=O)NC1c1c(C)nn(-c2ccccc2)c1Cl (stereo unspecified) | -11.2
11 | O=Nc1c(O)[nH]c2ccc(Cl)cc12 | -4.64
12 | Cc1ccccc1N=Cc1cccc(O)c1O | 30.2
13 | O=C1CCCC(O)=C1C=Nc1ccc(O)cc1 | 3.95
14 | CCOC(=O)c1c(-c2ccc(OC)cc2)csc1/N=C/C1=C(O)CCCC1=O | 4.93
15 | COc1cccc(N=CC2=C(O)CCCC2=O)c1 | -8.36
16 | Cc1cc(C)cc(N=Cc2c(O)c3ccccc3oc2=O)c1 | 6.96
17 | O=C1CCCC(O)=C1C=Nc1cccc(C(F)(F)F)c1 | 8.3
18 | Cc1cccc(-c2nc(C#N)c(NCC3CCCO3)o2)c1 (stereo unspecified) | 8.91
19 | CN(C)S(=O)(=O)c1ccc(NC(=S)NC(=O)c2cccs2)cc1 | -8.18
20 | CCCc1nnc(NC(=O)CCCN2C(=O)c3ccccc3C2=O)s1 | -6.93
21 | COC(=O)CCC(=O)N1CCc2cc(S(=O)(=O)N3CCc4ccccc43)ccc21 | -6.96

Row | Compound | inhibition [%]
22 | Cc1c(NC(=O)CSc2nnc(COc3ccccc3)n2-c2ccccc2)c(=O)n(-c2ccccc2)n1C | -6.74
23 | COc1ccc(C2SC[C@@H](C(=O)O)N2C(C)=O)cc1 (stereo partly specified) | -5.12
24 | O=C(CN1CCOCC1)Nc1ncc(Cc2cccc(Cl)c2)s1 | 9.73
25 | CCc1nnc(N2C(=N)SCC2=O)s1 | 10
26 | O=C(CN1CCOCC1)Nc1ncc(Cc2ccccc2Cl)s1 | 9.04
27 | CC(C)C(=O)Nc1ncc(Cc2cccc(Cl)c2)s1 | 17.7
28 | Cc1ccc(-c2csc(N3C(=N)SCC3=O)n2)cc1 | -8.29
29 | N=C1SCC(=O)N1c1nc(-c2ccccc2)cs1 | -8.62
30 | CC(C)(C)C(=O)Cn1c(NCCCl)nc2ccccc21 | 0.32
31 | CCc1ccccc1NC(=O)CN(C)C(=O)Cn1cc(C(F)(F)F)cc(Cl)c1=O | 10
32 | CCN(CC(=O)Nc1ccc(NC(C)=O)cc1)C(=O)/C=C/c1cccs1 | -2.91
33 | Clc1ccc(CN2CCN(c3ncnc4scc(-c5cccs5)c34)CC2)cc1 | 7.36
34 | O=C(Cn1cc2c(n1)CCCC2)NCCCN1CCN(C2CCCCC2)CC1 | -6.49
35 | CC(=O)/C(=C(/O)c1ccccc1)c1nc2ccccc2[nH]1 | 2.45
36 | O=C(OCc1ccccc1)C1=NNC2C(=O)N(Cc3ccccc3)C(=O)C12 (stereo unspecified) | 8.28
37 | COCCn1c(SCC(=O)N2CC(=O)Nc3ccccc32)nc2ccccc2c1=O | 14.5
38 | CCc1ccc(-c2cc(C(F)(F)F)n3nc(C(=O)Nc4c(C)nn(Cc5ccccc5C)c4C)cc3n2)s1 | 2.87
39 | CCc1ccc(-c2cc(C(F)(F)F)n3nc(C(=O)Nc4c(C)nn(Cc5ccccc5Cl)c4C)cc3n2)s1 | -4.86
40 | O=S(=O)(Nc1ccc(C(F)(F)F)cc1)c1cnc[nH]1 | -0.2
41 | CCOC(=O)C(C(=O)OCC)N(C#N)c1nc(C)cc(C)n1 | -14
42 | Cc1cccc(-c2nsc(SCC(=O)c3ccc(Cl)cc3)n2)c1 | 94

Row | Compound | inhibition [%]
43 | Cc1cccc(-c2nsc(SCC(=O)Nc3nccs3)n2)c1 | 10.4
44 | CCOC(=O)N1CCN(Cc2nc(-c3cccc(C)c3)no2)CC1 | -1.51
45 | CCOC(=O)CSc1nc(-c2ccccc2)nc2ccccc12 | -6.27
46 | CCOC(=O)CNC(=O)CSc1nnc(-c2cccc(C)c2)n1-c1ccc(OC)cc1 | 3.71
47 | CCOC(=O)CSc1nc(-c2ccc(OC)cc2)ns1 | 57.1
48 | CCOC(=O)CNC(=O)CSc1nnc(-c2ccccc2)c(-c2ccccc2)n1 | -8.15
49 | CCOC(=O)CNC(=O)CSc1nnc(SCC(=O)NCC(=O)OCC)s1 | -11.7
50 | COc1ccc(C2=NOC(C(=O)N3CCN(c4ccccc4OC)CC3)C2)cc1 (stereo unspecified) | 10.3
51 | COc1ccc(NC(=O)COC(=O)Cc2ccc(Br)cc2)cc1 | 15.8
52 | Cn1c2ccccc2c(=O)c2c(=O)n(Cc3ccco3)c(-c3ccc(C(C)(C)C)cc3)nc21 | 50.6
53 | Cc1c(F)cccc1NC(=O)CCC(=O)O | 0.24
54 | O=C(c1cnc2sccn2c1=O)N1CCCc2ccccc21 | 0.62
55 | CNC(=O)CSCCn1c(SCC(=O)NC)nc2ccccc2c1=O | -1.73
56 | CC(=O)c1cccc(NC(=O)C(C)OC(=O)CNC(=O)c2ccc(C)s2)c1 (stereo unspecified) | -1.06
57 | Clc1ccc(CSc2ncn[nH]2)cc1 | 74.3
58 | O=C(O)c1ccc(CSc2ncn[nH]2)cc1 | -5.36
59 | Cc1ccc(C)c(N(C)S(=O)(=O)c2cccc3nsnc23)c1 | -5.61
60 | COc1cccc(NC(=S)N(Cc2ccccn2)Cc2ccccc2Cl)c1 | 8.54
61 | CCn1c(=O)cc(NC2=NCC(C)CN2c2cccc(Cl)c2)n(C)c1=O (stereo unspecified) | -2.51
